# Measured values: PubChem BioAssay AID1220 (Sanford-Burnham Center for Chemical Genomics, 2008)
# The campaign covered roughly 190,000 compounds. About 1,300 (0.68%) were called active. Cut-off read from the data, not from the text of the source: active = inhibition above about 50%; inactive = the rest. For the sample, actives were picked, then their nearest neighbours and some compounds at random.
# Biological target: Mannose-6-phosphate isomerase (Homo sapiens) (UniProt P34949)
# Experiment: human PMI inhibitors, high substrate, primary screen, biochemical, fluorescence intensity, high mannose 6-phosphate (AID 1220)
# Conditions: recombinant PMI enzyme, coupled fluorescence intensity; at 20 µM; active compounds read high
# Chain of Mannose-6-phosphate isomerase (Homo sapiens) (P34949 whole entry, looked up): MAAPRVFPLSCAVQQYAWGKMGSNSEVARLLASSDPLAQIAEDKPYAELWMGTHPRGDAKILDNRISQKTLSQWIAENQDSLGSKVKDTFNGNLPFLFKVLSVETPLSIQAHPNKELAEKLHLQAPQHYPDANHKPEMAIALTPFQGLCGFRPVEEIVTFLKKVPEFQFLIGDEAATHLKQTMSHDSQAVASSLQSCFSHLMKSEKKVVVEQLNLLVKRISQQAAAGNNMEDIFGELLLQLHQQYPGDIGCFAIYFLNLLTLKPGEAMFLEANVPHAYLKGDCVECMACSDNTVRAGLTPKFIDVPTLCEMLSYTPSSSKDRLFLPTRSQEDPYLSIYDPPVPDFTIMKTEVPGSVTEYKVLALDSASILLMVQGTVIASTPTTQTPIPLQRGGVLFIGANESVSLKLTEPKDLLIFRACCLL
row,Compound,inhibition
1,Oc1ccc2ccccc2c1CN1CC=C(c2ccccc2)CC1,38.8% (inactive)
2,CCCCn1c(NS(=O)(=O)c2ccccc2)c(C(=O)OCC)c2nc3ccccc3nc21,42.5% (inactive)
3,COc1cccc(CN2CCCCC2c2cccnc2)c1 (configuration not stated),-2.6% (inactive)
4,Cn1ncnc2c(=O)n(C)c(=O)nc1-2,61.6% (active)
5,CCC(C)NC(=O)c1c(N)n(CC2CCCO2)c2nc3ccccc3nc12 (configuration not stated),64.3% (active)
6,COc1ccc(-c2nc3ccccc3c(=O)n2-c2cccnc2)cc1,-2.9% (inactive)
7,CCCCCCC(=O)c1c(O)n(-c2ccccc2OC)c(=O)[nH]c1=O,-8.9% (inactive)
8,CN(C)c1ccc(C=C(C#N)C#N)cc1,-8.3% (inactive)
9,CCCCn1c(NC(=O)c2ccc(Br)o2)c(C(=O)OCC)c2nc3ccccc3nc21,56.4% (active)
10,O=C1/C(=C/c2ccc3c(c2)OCO3)N2CCC1CC2,-2.8% (inactive)
11,CCCCn1c(O)c(C(CC)=NCCN2CCOCC2)c(=O)[nH]c1=O,-61.4% (inactive)
12,O=C1/C(=C/c2cc([N+](=O)[O-])ccc2Cl)N2CCC1CC2,-0.3% (inactive)
13,CCCCn1c(N)c(C(=O)NCCN2CCOCC2)c2nc3ccccc3nc21,48.6% (inactive)
14,CC(C)CNC(=O)c1c(N)n(Cc2ccc3c(c2)OCO3)c2nc3ccccc3nc12,35.4% (inactive)
15,C[N+](C)(C)c1ccccc1,10.3% (inactive)
16,CCn1nc(-c2cccs2)nc2c(=O)n(C)c(=O)nc1-2,8.9% (inactive)
17,COc1ccc2c(CN3CC=C(c4ccccc4)CC3)cc(=O)oc2c1,14.2% (inactive)
18,CC(C)CCOC(=O)c1c(N)n(CC2CCCO2)c2nc3ccccc3nc12 (configuration not stated),5.9% (inactive)
19,O[C@H]1C2CCC1C(N1CCCCC1)CC2 (some centres not stated),5.7% (inactive)
20,O=C(NC(C(Cl)Cl)N1CCOCC1)c1ccccc1 (configuration not stated),-6.2% (inactive)
21,CC(C)CCNC(=O)c1c(N)n(CC2CCCO2)c2nc3ccccc3nc12 (configuration not stated),23.9% (inactive)
22,OCC12COC3c4ccccc4C(OC1)N32 (configuration not stated),5.1% (inactive)
23,CCCCCn1c(N)c(C(=O)NCCN2CCOCC2)c2nc3ccccc3nc21,51.4% (active)
24,Cc1ccc2cc(C=C(C#N)C#N)c(Cl)nc2c1,57.1% (active)
25,CCN1CCN(c2ccc(N)cc2)CC1,35.6% (inactive)

row,Compound,inhibition
1,COc1ccc(OC)c(N2Cc3ccccc3C2=N)c1,-9.9% (inactive)
2,COC(=O)c1c(N)n(Cc2ccc(OC)cc2)c2nc3ccccc3nc12,0.2% (inactive)
3,Cc1cc(N2CCCC2)ccc1C=C(C#N)C#N,7.1% (inactive)
4,O=C(CN1CCOCC1)NCC(=O)Nc1ccc(Br)cc1C(=O)c1ccccc1,-0.3% (inactive)
5,COc1ccc2ccc(O)c(CN3CC=C(c4ccccc4)CC3)c2c1,57.7% (active)
6,CCOC(=O)c1c(N)n(CCCOC(=O)c2ccco2)c2nc3ccccc3nc12,0.2% (inactive)
7,CCOC(=O)c1c(NS(=O)(=O)c2ccccc2)n(CCCOC)c2nc3ccccc3nc12,44.9% (inactive)
8,CC(=O)c1ccc2c(c1)C1C(Cl)C(Sc3ccccc3[N+](=O)[O-])CC1C(C(=O)O)N2 (configuration not stated),-51.9% (inactive)
9,O=C(c1ccc2c(c1)ncn2-c1ccc(F)cc1F)N1CCC2(CC1)OCCO2,-2.9% (inactive)
10,CCN(CC)CCCN=C(C)c1c(O)n(C2CCCCC2)c(=O)[nH]c1=O,-9.1% (inactive)
11,Nc1c(C(=O)OC2CCCCC2)c2nc3ccccc3nc2n1CC1CCCO1 (configuration not stated),24.9% (inactive)
12,Cc1cc(=O)n(-c2ccccc2)n1-c1ccccc1,-4.7% (inactive)
13,CCN(CC)P(=S)(c1c(C)nc2ccccn12)c1c(C)nc2ccccn12,-6.3% (inactive)
14,COc1ccc(P2(=O)Nc3ccccc3N2)cc1,52.2% (active)
15,Cc1cc(C=O)c(C)n1CC1CCCO1 (configuration not stated),-8.4% (inactive)
16,O=C1c2ccccc2C(=O)N1Cc1nc2ccccc2c(=O)n1-c1ccc(Br)cn1,-1.8% (inactive)
17,COc1ccc(-c2cc(=NCCC(=O)O)c3cc(C)ccc3o2)cc1,3.9% (inactive)
18,CCn1nc(/C=C/c2ccccc2)nc2c(=O)n(C)c(=O)nc1-2,46.6% (inactive)
19,O=C(CCl)NCC1CCCO1 (configuration not stated),0.5% (inactive)
20,CCN(CC)CC(O)c1ccc(C2CCCC2)cc1 (configuration not stated),-5.5% (inactive)
21,CC(NCc1ccccc1Cl)C(O)c1ccccc1 (configuration not stated),-3.1% (inactive)
22,O=C1/C(=C/c2cc3c(cc2Cl)OCO3)N2CCC1CC2,51% (active)
23,COc1ccc(NP(=O)(Nc2ccc(OC)cc2)Oc2ccccc2)cc1,-1.9% (inactive)
24,CC(C)OC(=O)c1c(N)n(CC2CCCO2)c2nc3ccccc3nc12 (configuration not stated),16.9% (inactive)
25,COc1ccc(OC)c(N2C(=O)NC(=O)C3(Cc4cc(C)ccc4N(C)C3)C2=O)c1 (configuration not stated),-2.8% (inactive)

row,Compound,inhibition
1,CC(=O)NC1C(OC(=O)Cc2ccccc2)OC(COC(C)=O)C(OC(C)=O)C1OC(C)=O (configuration not stated),-6% (inactive)
2,COc1cc(NC(=O)CN2C3CCC2CC(O)(c2cccnc2)C3)cc(OC)c1 (configuration not stated),5.3% (inactive)
3,CCCNC(=O)c1c(N)n(CC2CCCO2)c2nc3ccccc3nc12 (configuration not stated),56.1% (active)
4,CC(C)N1CCN(c2ccc(O)cc2)CC1,65% (active)
5,CCCNC(=O)c1c(N)n(Cc2ccc3c(c2)OCO3)c2nc3ccccc3nc12,27.5% (inactive)
6,COc1cccc(C2CC3C(=O)C=CC2N3Cc2ccccc2)c1 (configuration not stated),61.2% (active)
7,CC(C)CCNC(=O)c1c(N)n(Cc2ccc3c(c2)OCO3)c2nc3ccccc3nc12,41.6% (inactive)
8,Cc1cc2c(C(C)C)c(O)c(O)c(C=O)c2c(O)c1-c1c(C)cc2c(C(C)C)c(O)c(O)c(C=O)c2c1O,51.4% (active)
9,CCCCCCn1c(N)c(C(=O)NCCN2CCOCC2)c2nc3ccccc3nc21,23.2% (inactive)
10,CN1C(=O)C(=Cc2ccccc2OCc2ccccc2Cl)C(=O)N(C)C1=O,-9.8% (inactive)
11,COc1ccc(C(C)=O)cc1CC(C(=O)c1ccc(C)cc1)N(C)C (configuration not stated),4.6% (inactive)
12,CCn1nc(-c2ccccc2)nc2c(=O)n(C)c(=O)nc1-2,7.6% (inactive)
13,O=[N+]([O-])c1ccc(N2CCCC2)c2ccncc12,47.4% (inactive)
14,CCCCNC(=O)c1c(N)n(Cc2ccc3c(c2)OCO3)c2nc3ccccc3nc12,69.1% (active)
15,COc1cccc(NC(=O)CN2CC(c3ccccc3)CC2=O)c1 (configuration not stated),-4.8% (inactive)
16,O=C1/C(=C\c2cc3c(cc2Br)OCO3)N2CCC1CC2,19.8% (inactive)
17,CCCCn1c(N)c(C(=O)OCC2CCCO2)c2nc3ccccc3nc21 (configuration not stated),12% (inactive)
18,O=c1[nH]c(=S)n(Cc2ccc(F)cc2)c(O)c1C=NCC1CCCO1 (configuration not stated),6.1% (inactive)
19,CNc1cc(N2CCN(C)CC2)ccc1[N+](=O)[O-],28.3% (inactive)
20,COc1ccc(N2C(=O)NC(=O)/C(=C/c3ccc4c(c3)Cc3ccccc3-4)C2=O)cc1,-32.8% (inactive)
21,COc1cccc(C(=O)C2CCCN(Cc3ccon3)C2)c1 (configuration not stated),8.8% (inactive)
22,CCC(C)NC(=O)c1c(N)n(Cc2ccc3c(c2)OCO3)c2nc3ccccc3nc12 (configuration not stated),61.1% (active)
23,CCOC(=O)C(NC(C)=O)C(OC(C)=O)c1cccc(N(CCCl)CCCl)c1 (configuration not stated),-101% (inactive)
24,O=C1/C(=C\c2ccc3c(c2)OCO3)N2CCC1CC2,5.7% (inactive)
25,CN1CCN(c2ccc(N)cc2)CC1,11.3% (inactive)

row,Compound,inhibition
1,CN1CCN(c2ccc(F)cc2N)CC1,-0.9% (inactive)
2,CC(=O)c1ccc2c(c1)C1C(Cl)C(Sc3ccccc3[N+](=O)[O-])CC1C(c1ccccc1)N2 (configuration not stated),-67.2% (inactive)
3,Cc1cc(OCc2nn[nH]n2)c2c3c(c(=O)oc2c1)CCCC3,-9.2% (inactive)
4,CCCCn1c(NS(=O)(=O)c2ccc(C)cc2)c(C(=O)OCC)c2nc3ccccc3nc21,52.3% (active)
5,CC(=O)c1ccc2c(c1)C1C(Cl)C(Sc3ccccc3[N+](=O)[O-])CC1C(c1ccccc1[N+](=O)[O-])N2 (configuration not stated),63.2% (active)
6,Nc1c(C(=O)NC2CCCC2)c2nc3ccccc3nc2n1CC1CCCO1 (configuration not stated),62.2% (active)
7,CCCCCn1c(=O)c(C(=O)Nc2ccncc2)c(O)c2ccccc21,-5.5% (inactive)
8,O=[N+]([O-])c1ccc(N2CCOCC2)c2ccncc12,55.8% (active)
9,COc1ccc(OP(=O)(Nc2ccccc2)Nc2ccccc2)cc1,-14.6% (inactive)
10,CCSc1cc(C2C(C#N)=C(N)Oc3n[nH]c(C)c32)c(C)o1 (configuration not stated),-0.6% (inactive)
11,CCC[N+]12CCC(CC1)C(=C(c1ccccc1)c1ccccc1)C2,5.9% (inactive)
12,CCOC(=O)c1c(-n2c(C)cc(/C=C3\C(=O)NC(=O)N(C)C3=O)c2C)sc2c1CCCC2,12.7% (inactive)
13,COc1ccc(N=Cc2c(O)n(Cc3cccs3)c(=O)[nH]c2=O)cc1,0.9% (inactive)
14,C=CCn1c(O)c(C(CC)=Nc2ccccc2NC(C)=O)c(=O)[nH]c1=O,0.5% (inactive)
15,COCCNC(=O)c1c(NC(=O)c2ccc(Br)o2)n(Cc2ccccc2)c2nc3ccccc3nc12,46.5% (inactive)
16,O=[N+]([O-])c1ccc(N2CCOCC2)c2cccnc12,36.9% (inactive)
17,O=C1/C(=C\c2cc3c(cc2Cl)OCO3)N2CCC1CC2,57.2% (active)
18,CCC(C)NC(=O)CN1C(=O)CN=C(c2ccccc2)c2ccccc21 (configuration not stated),-11.3% (inactive)
19,COc1ccc(C(=O)C2CCCN(C3CSCCSC3)C2)cc1OC (configuration not stated),8.3% (inactive)
20,O=C1C2CCN(CC2)C1Cc1ccc(OCc2ccccc2)cc1 (configuration not stated),1.5% (inactive)
21,CN1CCN(S(=O)(=O)c2cnc(Cl)c(Br)c2)CC1,10.5% (inactive)
22,CC(C)OCCCNC(=O)c1c(N)n(CC2CCCO2)c2nc3ccccc3nc12 (configuration not stated),22.1% (inactive)
